Test results: PubChem BioAssay
Active and inactive are the calls of the source.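 How the source made its calls: active means visual image review flags a hit and inhibition of aggregation exceeds 20%; inconclusive means visual hit but inhibition at or below 20%; inactive means no hit on visual image review.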

Test: inhibitors of mutant huntingtin aggregation, primary screen, imaging, exon1htt(103Q)mCFP cells, high-content imaging (AID 483);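 further: compound exposure lasted 3 days before fixation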;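 on nuclei count: percent of the per-plate median nuclei count of sample wells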
Settings: exon1htt(103Q)mCFP cell line, aggregate imaging, at 2 µM; inhibition of aggregation: stronger effect = higher value; nuclei count: measured here: cell count, toxicity

**Q.** For `COc1ccc(-c2nc3c(c(SCC(=O)N4CCOCC4)n2)COC(C)(C)C3)cc1`, which nuclei count is on record?
**A.** 100%

**Q.** What about the inhibition of aggregation of the same compound?
**A.** -8.2% (inactive)

**Q.** For `CCN(CC)C(=O)c1ccc(CS(=O)(=O)c2ccc(OC)cc2)o1`, which inhibition of aggregation is on record?
**A.** 1.4% (inactive)

**Q.** What about the nuclei count of the same compound?
**A.** 102%

**Q.** Which results are given for `CC(C)CCNC(=O)NC(=O)COc1ccccc1C#N`?
**A.** inhibition of aggregation: 15.6% (inactive); nuclei count: 102%

**Q.** Which inhibition of aggregation does the source give for `CCOC(=O)N1CCN(S(=O)(=O)c2ccc(F)c(C(=O)Nc3cc(C)cc(C)c3)c2)CC1` here?
**A.** 16.1% (inactive)

**Q.** And the nuclei count?
**A.** 62.7%

**Q.** For `Cc1nnc(SCC(=O)Nc2c(Cl)cccc2Cl)[nH]c1=O`, which nuclei count is on record?
**A.** 87%

**Q.** And the inhibition of aggregation?
**A.** 17.6% (inactive)

**Q.** With `CCCCN(CCCC)CCn1cnc2c([nH]c3ccc(OC)cc32)c1=O` as the compound, how does the nuclei count read?
**A.** 85.8%

**Q.** What about the inhibition of aggregation of the same compound?
**A.** 0.2% (inactive)

**Q.** For `CC(=O)c1ccc(OCC(O)CN2CC(C)OC(C)C2)cc1` (stereo not given), which inhibition of aggregation is on record?
**A.** 15% (inactive)

**Q.** And the nuclei count?
**A.** 92.4%

**Q.** For `CCOc1ccc(-c2nc(C#N)c(NCc3ccc4c(c3)OCO4)o2)cc1`, which inhibition of aggregation is on record?
**A.** -13.1% (inactive)

**Q.** What about the nuclei count of the same compound?
**A.** 93.8%

**Q.** What does the source list for `Cc1cc(N=Cc2cc(Br)ccc2O)no1`?
**A.** inhibition of aggregation: -17.3% (inactive); nuclei count: 106%

**Q.** What does the source list for `CCCCN1C(=O)C2C(C(=O)Nc3cccc(OC)c3)C3C=CC2(O3)C1C(=O)NC1CCCCC1C` (stereo not given)?
**A.** nuclei count: 109%; inhibition of aggregation: 1.7% (inactive)

**Q.** Which results are given for `CN(C)S(=O)(=O)c1ccc2c(c1)c(=O)c(C(=O)NCCCN1CCCCCC1)cn2C`?
**A.** nuclei count: 101%; inhibition of aggregation: 4.4% (inactive)

**Q.** What does the source list for `COc1ccc(C(=O)N2CCN(c3nc4cc(C)ccc4cc3C#N)CC2)c(OC)c1`?
**A.** nuclei count: 102%; inhibition of aggregation: -9.9% (inactive)

**Q.** Which inhibition of aggregation does the source give for `COc1cc(C(=O)OC(C)CN2CCCC2)cc(OC)c1OC` (stereo not given) here?
**A.** -4.1% (inactive)

**Q.** And the nuclei count?
**A.** 101%

**Q.** Which inhibition of aggregation does the source give for `Cc1ccnc2c(N3C(=O)C4C5C=CC(C5)C4(C)C3=O)cccc12` (stereo not given) here?
**A.** -2.2% (inactive)

**Q.** What about the nuclei count of the same compound?
**A.** 94.9%

**Q.** With `COc1ccc(OC)c(NC(=O)CSc2nnc(Cc3cccn3C)n2-c2ccc(F)cc2)c1` as the compound, how does the nuclei count read?
**A.** 86.6%

**Q.** And the inhibition of aggregation?
**A.** 14.8% (inactive)

**Q.** For `COc1ccc(C2=NO[C@@H]3C(=O)N(c4cccc(C)c4C)C(=O)[C@H]23)cc1OC`, which inhibition of aggregation is on record?
**A.** 10% (inactive)

**Q.** And the nuclei count?
**A.** 91.7%

**Q.** With `CN(C)c1nc(SCCOC(=O)c2ccccc2)nc(N(C)C)n1` as the compound, how does the nuclei count read?
**A.** 118%

**Q.** And the inhibition of aggregation?
**A.** -21.8% (inactive)

**Q.** For `CCN(CC)c1ccc(-c2c(C#N)c(N)nc(OC)c2C#N)cc1`, which inhibition of aggregation is on record?
**A.** -21% (inactive)

**Q.** What about the nuclei count of the same compound?
**A.** 112%

**Q.** Which inhibition of aggregation does the source give for `COc1ccc(CN(CC(=O)NCC2CCCO2)C(=O)CNS(=O)(=O)c2ccc(C)cc2)cc1` (stereo not given) here?
**A.** -5.2% (inactive)

**Q.** And the nuclei count?
**A.** 119%

**Q.** With `COC(=O)c1sccc1NC(=O)c1csc(C)c1` as the compound, how does the inhibition of aggregation read?
**A.** 0.6% (inactive)

**Q.** And the nuclei count?
**A.** 88%

**Q.** Which results are given for `Cc1ccc(C(=O)CC2(O)C(=O)N(C)c3ccc(Br)cc32)c(C)c1` (stereo not given)?
**A.** inhibition of aggregation: -6.2% (inactive); nuclei count: 107%

**Q.** Which inhibition of aggregation does the source give for `CC(=O)Nc1c(-c2ccc(F)cc2)nc2ccccn12` here?
**A.** 16.5% (inactive)

**Q.** What about the nuclei count of the same compound?
**A.** 104%

**Q.** Which nuclei count does the source give for `CCCc1cc(=O)[nH]c(/N=C(\N)Nc2ccccc2)n1` here?
**A.** 94.3%

**Q.** What about the inhibition of aggregation of the same compound?
**A.** -12.7% (inactive)

**Q.** With `O=C(CN1CCCC1)Nc1ccc(NC(=O)Nc2ccccc2)cc1` as the compound, how does the inhibition of aggregation read?
**A.** 8.5% (inactive)

**Q.** What about the nuclei count of the same compound?
**A.** 96.4%

**Q.** With `Cc1ccc(CN2C(=O)CCC2C(=O)NC2CCCC2)cc1` (stereo not given) as the compound, how does the inhibition of aggregation read?
**A.** 6.6% (inactive)

**Q.** And the nuclei count?
**A.** 103%

**Q.** What does the source list for `CSCSC1=C(C#N)C(c2ccc(Cl)cc2)C(C(C)=O)=C(C)N1` (stereo not given)?
**A.** nuclei count: 112%; inhibition of aggregation: -2.2% (inactive)

**Q.** Which results are given for `COc1ccc(OC)c(S(=O)(=O)N2c3ccccc3CC2C)c1` (stereo not given)?
**A.** inhibition of aggregation: 4.4% (inactive); nuclei count: 84.6%

**Q.** Which results are given for `CC(=O)Nc1ccc(OCC(O)Cn2nc(C)nc2C)cc1` (stereo not given)?
**A.** nuclei count: 95.7%; inhibition of aggregation: -13.4% (inactive)

**Q.** Which inhibition of aggregation does the source give for `CC(C)C1C2=C(CC(C)(C)CC2=O)ON1c1ccccc1` (stereo not given) here?
**A.** 9.1% (inactive)

**Q.** And the nuclei count?
**A.** 86.8%

**Q.** For `O=C(CN1C(=O)C2C3C=CC(C3)C2C1=O)NCc1ccc2c(c1)OCO2` (stereo not given), which inhibition of aggregation is on record?
**A.** 8.3% (inactive)

**Q.** And the nuclei count?
**A.** 102%

**Q.** Which inhibition of aggregation does the source give for `COc1ccc(C(=O)Nc2ccc(S(=O)(=O)Nc3onc(C)c3C)cc2)cc1` here?
**A.** -4.3% (inactive)

**Q.** And the nuclei count?
**A.** 110%

**Q.** Which inhibition of aggregation does the source give for `Cc1nnc(SCc2ccccc2)n1N` here?
**A.** -11.7% (inactive)

**Q.** And the nuclei count?
**A.** 101%

**Q.** What does the source list for `O=C(c1ncn[nH]1)N1CCN(c2nc(-c3ccccc3)cs2)CC1`?
**A.** nuclei count: 68.1%; inhibition of aggregation: 2.5% (inactive)

**Q.** Which results are given for `Cc1cc(C)nc(SC2=CS(=O)(=O)c3ccccc32)n1`?
**A.** inhibition of aggregation: -0.8% (inactive); nuclei count: 107%

**Q.** Which results are given for `CC(=O)OC1c2ccccc2C(=O)N1c1ccccc1C` (stereo not given)?
**A.** nuclei count: 85.9%; inhibition of aggregation: -20.1% (inactive)

**Q.** For `CCCCn1c(=O)[nH]c(=O)c2c1nc(COc1ccc(C#N)cc1)n2CCC`, which inhibition of aggregation is on record?
**A.** -40.4% (inactive)

**Q.** And the nuclei count?
**A.** 97.4%

**Q.** With `Cc1ccccc1CSc1nnc(C)c(=O)[nH]1` as the compound, how does the nuclei count read?
**A.** 105%

**Q.** What about the inhibition of aggregation of the same compound?
**A.** -41.3% (inactive)

**Q.** For `Cc1nc2cc(C(=O)O)ccc2n1-c1ccc(F)cc1F`, which nuclei count is on record?
**A.** 99.5%

**Q.** What about the inhibition of aggregation of the same compound?
**A.** -2.2% (inactive)

**Q.** What does the source list for `CC(C)[C@H](NC(=O)NC1CCCC1)C(=O)O`?
**A.** nuclei count: 87.5%; inhibition of aggregation: 7.6% (inactive)

**Q.** Which nuclei count does the source give for `Cc1ccccc1N1OC2C(=O)N(c3ccc(F)cc3)C(=O)C2C1c1ccccn1` (stereo not given) here?
**A.** 96.3%

**Q.** And the inhibition of aggregation?
**A.** -5.9% (inactive)
